# Results reported in PubChem BioAssay (NCI).
# Values joined by “and” are separate entries in the source; they are usually repeats but may differ in a detail not shown here. Equal entries are not always repeated. The panel holds about 83,000 compounds, 20% with a hit somewhere; the sample as a whole holds those more often.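 A percent growth of 40 corresponds to 60% growth inhibition; 0 means no net growth; -100 means all cells died. Active threshold: below 10.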 Active and inactive are the calls of the source. Where a SMILES comes first, the peptide text is derived from it. The star is where a group is joined. Trt = c1ccc(C(c2ccccc2)(c2ccccc2)*)cc1; Cbz = O=C(OCc1ccccc1)*
# Tests used:
# Assay in all cases: NCI-60 one-dose screen, 48 h (100 = growth as untreated, 0 = no growth, -100 = all killed)
# Conditions in all cases: 10 µM unless noted
# HCT-15 colon = tested on: HCT-15 colon
# HT29 colon = tested on: HT29 colon
# SNB-75 CNS = tested on: SNB-75 CNS
# SNB-19 CNS = tested on: SNB-19 CNS
# U251 CNS = tested on: U251 CNS
# PC-3 prostate = tested on: PC-3 prostate
# UACC-62 melanoma = tested on: UACC-62 melanoma
# LOX IMVI melanoma = tested on: LOX IMVI melanoma
# SK-MEL-28 melanoma = tested on: SK-MEL-28 melanoma
# SK-MEL-5 melanoma = tested on: SK-MEL-5 melanoma
SMILES,growth (HCT-15 colon),growth (HT29 colon),growth (SNB-75 CNS),growth (SNB-19 CNS),growth (U251 CNS),growth (PC-3 prostate),growth (UACC-62 melanoma),growth (LOX IMVI melanoma),growth (SK-MEL-28 melanoma),growth (SK-MEL-5 melanoma)
CCCCCCCCCCCCCCCCOP(=O)([O-])OCC[N+](C)(C)C,1.44% (active),-14% (active),44.2% (inactive),-13.3% (active),8.3% (active),-22.1% (active),37.6% (inactive),27.8% (inactive),98.3% (inactive),–
Oc1ccc(/C=N/NC(=S)Nc2ccccc2)nc1,24.8% (inactive),34.6% (inactive),31.4% (inactive),42% (inactive),14.7% (inactive),23.3% (inactive),-9.22% (active),-18.7% (active),43.1% (inactive),–
Oc1c(Cl)cc(Cl)c2cccnc12,44.6% (inactive) and 30.1% (inactive),63% (inactive) and 90.4% (inactive),82.6% (inactive) and 46.2% (inactive),57.4% (inactive) and 38.9% (inactive),35.5% (inactive),50.5% (inactive) and 30.9% (inactive),58.2% (inactive) and 49.3% (inactive),32.5% (inactive) and 39.4% (inactive),83.2% (inactive) and 65.5% (inactive),–
COC(=O)C(CSC(c1ccccc1)(c1ccccc1)c1ccccc1)NC(=O)C(CC(N)=O)NC(=O)OCc1ccccc1 (stereo not drawn) (Cbz-Asn-Cys(Trt)-OMe; configuration not given here),13.7% (inactive),33.7% (inactive),20.3% (inactive),56.2% (inactive),50.2% (inactive),36.9% (inactive),-11.7% (active),-12% (active),24.4% (inactive),–
COC(=O)Nc1nc2ccc(C(=O)c3ccccc3)cc2[nH]1,30.2% (inactive) and 14.1% (inactive) and 15.8% (inactive),4% (active) and 5.13% (active) and 2.8% (active),8.68% (active) and 89.4% (inactive) and 23.9% (inactive),33.6% (inactive) and 14.3% (inactive) and 33.1% (inactive),23.7% (inactive) and 19.9% (inactive) and 16.9% (inactive),30.5% (inactive) and 18.6% (inactive) and 16.7% (inactive),47.8% (inactive) and 31.1% (inactive) and 37.4% (inactive),37.6% (inactive) and 31.3% (inactive) and 31.1% (inactive),48.9% (inactive) and 61.5% (inactive) and 55.6% (inactive),8.39% (active) and 4.91% (active) and -9.41% (active)
O=C(/C=C/C=C/c1ccccc1)c1ccco1,92.2% (inactive),85.4% (inactive),83% (inactive),92.5% (inactive),56.4% (inactive),85.9% (inactive),72.1% (inactive),64.8% (inactive),123% (inactive),91.1% (inactive)
c1ccc2c(c1)Nc1cc3ccccc3cc1N2,17.5% (inactive),14.7% (inactive),32.6% (inactive),57.1% (inactive),43% (inactive),24.9% (inactive),52.9% (inactive),11.3% (inactive),83.3% (inactive),-75.7% (active)
Cc1ccc2c(ccc3c[n+]4c5ccccc5ccc4n32)c1,79.6% (inactive),8.52% (active),8.15% (active),2.91% (active),-12.4% (active),8.46% (active),-48.9% (active),22.5% (inactive),-28.1% (active),–
N#CSCc1c(Cl)cccc1Cl,14.6% (inactive),12% (inactive),96.4% (inactive),90.2% (inactive),91.8% (inactive),76.2% (inactive),88.5% (inactive),49.9% (inactive),56.2% (inactive),87.5% (inactive)
O=C(Nc1ccccc1)c1cc(Cl)ccc1O,64.1% (inactive),89% (inactive),64% (inactive),41.3% (inactive),59.1% (inactive),66.5% (inactive),34.1% (inactive),79.8% (inactive),55.7% (inactive),7.81% (active)
NC1=CC(=O)c2ccccc2C1=O,61.5% (inactive),94.7% (inactive),89.2% (inactive),96.3% (inactive),66.7% (inactive),55.6% (inactive),60.8% (inactive),24.5% (inactive),103% (inactive),–
CN(C)C(=O)SC1=C(c2c(Cl)cccc2Cl)C(=O)c2ccccc21,-22.4% (active),-35.3% (active),49.3% (inactive),97.4% (inactive),90% (inactive),77% (inactive),26.7% (inactive),-48% (active),-34.1% (active),40.1% (inactive)
